# From PubChem BioAssay AID652189 (Johns Hopkins Ion Channel Center, 2013)
# Hit rate of the full screen: of about 2,300 compounds, about 900 (39%) were called active.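 Rule for the calls: active = mean duplicate percent inhibition, scaled so buffer wells are 0 and the reference blocker 100, over three buffer SD above buffer mean; inactive = the rest.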 Not all results are given here.
# Target: Anoctamin-1 (Mus musculus) (UniProt Q8BHY3)
# Assay: blockers of mouse ANO1 channel, retest – cell-based, re-confirmation, confirmation (AID 652189)
# Conditions: HEK293 TMEM16A/YFP-H148Q, iodide quench fluorescence, at 10 µM, ionomycin added to raise cell calcium; hits give high values
# Chain of Anoctamin-1 (Mus musculus) (Q8BHY3 whole entry, looked up): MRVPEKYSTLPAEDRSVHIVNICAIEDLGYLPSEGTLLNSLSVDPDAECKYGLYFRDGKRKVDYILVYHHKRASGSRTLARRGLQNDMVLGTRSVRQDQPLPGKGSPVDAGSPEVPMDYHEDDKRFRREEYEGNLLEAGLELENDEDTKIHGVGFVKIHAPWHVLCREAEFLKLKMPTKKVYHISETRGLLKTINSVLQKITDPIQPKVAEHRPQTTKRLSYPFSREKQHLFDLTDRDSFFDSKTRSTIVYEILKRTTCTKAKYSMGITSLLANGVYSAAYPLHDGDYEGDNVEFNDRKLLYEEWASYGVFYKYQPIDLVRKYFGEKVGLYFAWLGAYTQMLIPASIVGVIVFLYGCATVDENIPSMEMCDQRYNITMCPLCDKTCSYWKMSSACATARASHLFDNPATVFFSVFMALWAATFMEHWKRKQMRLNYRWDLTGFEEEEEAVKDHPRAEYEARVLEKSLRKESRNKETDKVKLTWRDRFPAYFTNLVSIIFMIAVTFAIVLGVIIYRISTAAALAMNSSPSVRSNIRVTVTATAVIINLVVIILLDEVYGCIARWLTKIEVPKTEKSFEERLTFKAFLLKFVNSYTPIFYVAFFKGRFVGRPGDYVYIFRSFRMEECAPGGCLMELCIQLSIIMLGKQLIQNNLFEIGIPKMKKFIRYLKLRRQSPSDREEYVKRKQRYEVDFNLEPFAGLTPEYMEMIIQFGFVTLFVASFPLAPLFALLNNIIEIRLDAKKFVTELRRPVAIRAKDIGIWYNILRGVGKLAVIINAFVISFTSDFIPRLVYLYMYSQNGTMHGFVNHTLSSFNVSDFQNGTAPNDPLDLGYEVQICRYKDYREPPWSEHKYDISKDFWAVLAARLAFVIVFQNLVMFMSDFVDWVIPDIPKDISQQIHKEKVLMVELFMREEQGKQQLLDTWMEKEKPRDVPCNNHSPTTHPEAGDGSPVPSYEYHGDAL
row,Structure (SMILES),inhibition
1,CCCCCn1c(=O)c(C(=O)NCc2ccccn2)c(O)c2ccccc21,23% (active)
2,CCN(CC)C(=O)c1ccc(NC(=O)c2cc(-n3cnnc3)ccc2Cl)cc1,inactive
3,CCOc1cccc(=NC2CCCCC2)c2c(C)[nH]c(C)c12,inactive
